Measurements published in PubChem BioAssay.
Values without a mark were called inactive. Calls of active or inactive are those of the source. Cut-off read from the data, not from the text of the source, unless noted: active = inhibition above about 44%; inactive = the rest.

Experiments:
[1] = StAR promoter reporter inhibitors, counter-screen for LRH-1 inverse agonist project, cell-based, luminescence, high throughput (AID 651611; in the data active = inhibition above about 28%); settings: StAR promoter luciferase reporter counterscreen, at 3.6 µM, active compounds read high
[2] = target: Nuclear receptor subfamily 5 group A member 2 (Homo sapiens) (UniProt O00482); assay: NR5A2 activity suppression in reporter cells – cell-based, luminescence, confirmation (AID 651613; in the data active = inhibition above about 42%;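 note: HEK293T cells co-transfected with LRH-1 and StAR promoter luciferase reporter; 0% = vehicle wells and 100% = parental cells lacking receptor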); settings: cell-based LRH-1 luciferase reporter, inverse agonism; at 3.6 µM; active compounds read high
Sequence of Nuclear receptor subfamily 5 group A member 2 (Homo sapiens) (O00482 whole entry, looked up): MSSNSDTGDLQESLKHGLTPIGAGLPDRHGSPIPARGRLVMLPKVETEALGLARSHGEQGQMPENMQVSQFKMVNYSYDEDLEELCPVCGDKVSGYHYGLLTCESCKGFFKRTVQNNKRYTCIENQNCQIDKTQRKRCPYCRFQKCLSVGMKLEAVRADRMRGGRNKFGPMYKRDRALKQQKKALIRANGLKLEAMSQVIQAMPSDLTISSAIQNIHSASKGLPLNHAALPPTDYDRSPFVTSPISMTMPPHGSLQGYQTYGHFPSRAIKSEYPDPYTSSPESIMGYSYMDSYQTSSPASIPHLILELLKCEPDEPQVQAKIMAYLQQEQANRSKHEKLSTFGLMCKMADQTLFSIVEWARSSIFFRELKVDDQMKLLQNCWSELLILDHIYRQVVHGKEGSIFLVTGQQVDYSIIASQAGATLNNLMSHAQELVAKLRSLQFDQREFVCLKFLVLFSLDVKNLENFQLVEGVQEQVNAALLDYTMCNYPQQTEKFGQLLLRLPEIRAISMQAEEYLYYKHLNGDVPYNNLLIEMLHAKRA

[3] = target: Steroidogenic factor 1 (Homo sapiens) (UniProt Q13285); assay: inverse agonism at SF1 nuclear receptor – cell-based, luminescence, high throughput, counter-screen for LRH-1 inverse agonist project (AID 651614); settings: cell-based SF1 luciferase reporter, at 3.6 µM, active compounds read high;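 note: cells cotransfected with StAR promoter reporter and SF1 expression vector; 0% = vehicle on cells with receptor and 100% = vehicle on cells lacking receptor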
Sequence of Steroidogenic factor 1 (Homo sapiens) (Q13285 whole entry, looked up, the tested form may be a part): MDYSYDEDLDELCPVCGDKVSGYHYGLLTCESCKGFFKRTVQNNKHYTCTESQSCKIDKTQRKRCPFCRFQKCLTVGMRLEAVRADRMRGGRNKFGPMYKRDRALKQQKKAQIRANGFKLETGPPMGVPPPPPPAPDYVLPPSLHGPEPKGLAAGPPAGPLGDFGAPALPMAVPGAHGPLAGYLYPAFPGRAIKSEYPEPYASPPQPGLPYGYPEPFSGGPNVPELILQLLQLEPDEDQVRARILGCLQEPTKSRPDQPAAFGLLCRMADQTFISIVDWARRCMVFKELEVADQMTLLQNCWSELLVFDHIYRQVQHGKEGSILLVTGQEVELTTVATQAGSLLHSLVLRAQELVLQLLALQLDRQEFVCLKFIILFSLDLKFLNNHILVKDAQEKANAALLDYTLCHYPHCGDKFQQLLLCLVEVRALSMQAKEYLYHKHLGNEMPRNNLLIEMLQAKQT

[4] = compounds suppressing VP16-driven luciferase signal – cell-based, luminescence, high throughput, counter-screen for LRH-1 inverse agonist project (AID 651615; in the data active = inhibition above about 33%); settings: Gal4-VP16 luciferase reporter cells, at 3.6 µM, active compounds read high

Row | Compound | inhibition [1] | inhibition [2] | inhibition [3] | inhibition [4]
1 | O=C(CSc1n[nH]c(-c2ccccc2)n1)Nc1ccc(N2CCOCC2)cc1 | 1.99% | 56.6% (active) | 49% (active) | -15.3%
2 | COc1ccccc1NC(=O)CN1CCN(CC(=O)Nc2ccc3c(c2)OCCO3)CC1 | 6.64% | 56.8% (active) | 49.5% (active) | -7.19%
3 | OCC1OC(n2cnc3c(/C=C(\O)c4ccccc4)ncnc32)C(O)C1O (stereo unspecified) | -32.8% | -13.9% | -0.35% | -27.3%
4 | COc1ccc(CCC(=O)Nc2c(-c3ccc(N(C)C)cc3)[nH][nH]c2=O)cc1 | 4.07% | 27.3% | 37.5% | -2.18%
5 | O=C(COc1ccc(C(=O)c2ccccc2)cc1)NCc1ccc(F)cc1 | 19.9% | 28.7% | 37.9% | 30.4%
6 | CCOc1ccc(NC(=O)COC(=O)c2ncc(Cl)c(Cl)c2Cl)cc1 | 21.6% | 38.4% | 36.8% | -18.7%
7 | CCOc1ccc(CCNC(=O)COC(=O)Cc2c[nH]c3ccccc23)cc1OCC | 9.43% | 56.5% (active) | 56.3% (active) | -0.69%
8 | On1ccccc1=S | 86.8% (active) | 83.1% (active) | 82.3% (active) | 87.5% (active)
9 | CC[C@H](CO)Nc1nc(Nc2cccc(Cl)c2)c2ncn(C(C)C)c2n1 | 26% | 49.3% (active) | 38.4% | 35.9% (active)
